# Results with a measured potency or affinity are listed apart. A number with no mark means an inactive call.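 How the source made its calls: active means viability loss whose fitted half-maximal concentration is at most twice the top valid tested dose; inconclusive means flat curve with 30 to 70% loss, or poor fit; inactive means the rest.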
# Experiment: viability loss in HepG2 liver cells – cell-based, ATP luminescence, cherry-pick, set 6, cytotoxicity control, dose response (AID 1053125);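 further: negative values mean loss of viability signal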
# Details: ATP luminescence (CellTiter-Glo), 72 h; series mostly up to 26 µM; activity change, negative = cytotoxicity: at the top concentration
row,SMILES,"activity change, negative = cytotoxicity [%]"
1,CC(C)(C)[C@H]1CCC(=O)N([C@H](CSc2ccccc2)Cc2ccccc2)CC1,-0.826
2,CCC(C)n1c(=N)c(C#N)cc2c(=O)n3cccc(C)c3nc21 (stereo not given),-8.48
3,CCc1cccc(OC2OC(CO)C(O)C(O)C2NC(C)=O)c1 (stereo not given),-12.1
4,CC(=O)NNc1cc(N2CCOCC2)nc(N2CCOCC2)n1,6.7
5,Cc1oc(/N=C/c2ccc(O)cc2O)c(C#N)c1C,-16.4
6,CSC1=NSC2=NC(=O)/C(=C/c3coc4ccc(O)cc4c3=O)C(=N)N12,-14.4
7,Cc1cc(-c2ccccc2)c2ccc(NC(=O)C(C)(C)C)nc2n1,-0.045
8,CCNc1nc2nc3ccc(C)cn3c(=O)c2cc1C(=O)NCC1CCCO1 (stereo not given),-17.4
9,CCN1C(=O)c2cccc3c(S(=O)(=O)N(C)C)ccc1c23,-11.1
10,CCN(CC)CCCNc1nc(C)cc(COC)c1C#N,-2.85
11,CCOc1ccc2nc(NCCCNS(=O)(=O)c3ccc(C)cc3)c(C#N)cc2c1,-1.54
12,CCCOc1c(Br)cc(C2C3=C(CCCC3=O)N(C)C3=C2C(=O)CCC3)cc1OC,-0.917
13,Cc1noc(C)c1S(=O)(=O)N(CC(=O)N1CCCCCC1)c1ccc(C(C)C)cc1,-21.8
14,CC(C)C(=O)Nc1sc2c(c1C(N)=O)CCN(Cc1ccccc1)C2,-11
15,CC(=O)c1sc(N/N=C\c2ccc(N(C)C)cc2)nc1C,-8.39
16,Cc1ccc(C(=O)OCC(=O)Nc2c(C)nn(-c3ccccc3)c2C)c(O)c1,9.12
17,COCCN1C=C(C(=O)OC)C(c2ccc(Cl)cc2)C(C(=O)OC)=C1,-14.3
18,Cc1cc(-n2c(=O)c(C#N)cc3c(=O)n4cccc(C)c4nc32)no1,-6.56

row,SMILES,"activity change, negative = cytotoxicity [%]"
1,Cc1cccn2c(=O)c3cc(C(=O)NCc4ccco4)c(=N)n(CCc4ccccc4)c3nc12,1.38
2,COc1c(Cl)cc(-c2noc(C)c2C(=O)NCc2ccc3c(c2)OCO3)cc1Cl,-5.56
3,CCn1c(=N)c(C(=O)NCCCOC)cc2c(=O)n3cccc(C)c3nc21,65.3
4,N#Cc1ccc(OCC(=O)OCC(=O)N2CCc3ccccc32)cc1,-1.16
5,COc1cc(C2C3=C(CC(C)(C)CC3=O)N(C)C3=C2C(=O)CC(C)(C)C3)cc(Br)c1O,-9.6
6,Cc1c(C=O)c2ccccn2c1C(=O)c1cccs1,1.65
7,Cc1ccc2nc3c(cc(S(=O)(=O)c4ccccc4)c(=N)n3Cc3ccco3)c(=O)n2c1,-15.1
8,COc1ccc(NC(=O)C2CCC(CNS(=O)(=O)c3cccs3)CC2)cc1 (stereo not given),4.3
9,CCCN1CCN(C(=O)c2ccc(CS(=O)c3ccc(Br)cc3)o2)CC1 (stereo not given),4.12
10,CSc1ccc(Cl)c(C(=O)N2CCOc3ccccc32)c1,-2.96
11,Fc1ccc(-c2nc3ccccn3c2NCc2ccc3c(c2)OCO3)cc1,-7.07
12,CCN1C=C(C(=O)OC)C(c2cccc(OC)c2OC)C(C(=O)OC)=C1,3.47
13,CCCN1CCc2c(sc(NC(=O)C3CCN(S(=O)(=O)c4cccs4)CC3)c2C(N)=O)C1,-10.9
14,Cc1ccc(-n2c(C)cc(/C=N/NC(=O)Cn3c4ccccc4c(=O)c4ccccc43)c2C)cc1,-6.83
15,Cc1cccn2c(=O)c3cc(C(=O)NCCc4ccccc4)c(=N)n(CCCn4ccnc4)c3nc12,-14.1
16,O=C(O)c1cccc(NC(=O)c2cn(-c3ccccc3)nc2-c2cccc(Br)c2)c1,-7.45
17,O=c1oc2c(CN3CCCCC3)c(O)ccc2cc1-c1nc2ccccc2[nH]1,-10.6

# Reference: PubChem BioAssay AID1053125 (Broad Institute, 2014)
